In the library only some 3.6% were active in any assay of this set; here they are far more common.
Anthrax LF prot = inhibitors of Bacillus anthracis lethal factor protease. inhibition, % at 10 µM. hit rate 0.12% among 360,000. multiplex microsphere protease cleavage assay, LF. P15917; further: plate controls were buffer without enzyme for full effect and enzyme alone for no effect
BoNT F protease = inhibitors of Botulinum neurotoxin F light chain protease; AID 588497; hit rate 0.22% among 360,000; Multiplex microsphere protease cleavage assay, flow cytometry; inhibition, % at 10 µM; in the data active means inhibition above about 35%, passing the limit was not always enough; inconclusive means no clear call, values can overlap the other calls; further: plate controls were buffer without enzyme for full effect and enzyme alone for no effect
Bead autofluor = compound fluorescence in toxin protease inhibitor counterscreen | compound autofluorescence counterscreen, microsphere flow cytometry; hits give high values | hit rate 3.1% among 360,000 | fluorescence intensity (test concentration not listed) | AID 624483; in the data active means fluorescence intensity above about 16000; inconclusive means no clear call, values can overlap the other calls
BoNT A protease = blocks Botulinum neurotoxin A light chain protease; multiplex microsphere protease substrate cleavage, flow cytometry; inhibition, % at 10 µM; hit rate 0.17% among 360,000; further: plate controls were buffer without enzyme for full effect and enzyme alone for no effect
BJeLR viability = kills HRASV12-expressing BJeLR cells | BJeLR (HRASV12) viability, CellTiter-Glo ATP luminescence, 48 h | inhibition, % (test concentration not listed) | hit rate 0.17% among 300,000 | AID 1554; in the data active means inhibition above about 50%; inconclusive means no clear call, values can overlap the other calls
SARS 3CLpro inh = SARS-CoV 3CLpro protease inhibition. inhibition, % at 6 µM. recombinant SARS-CoV 3CLpro, quenched FRET peptide cleavage. hit rate 0.14% among 290,000. P0C6X7; in the data active means inhibition above about 12%
BoNTA LC inh 2 = BoNT/A light chain protease inhibition. shares compounds with BoNT A protease. multiplex microsphere protease cleavage assay, flow cytometry. inhibition, % at 10 µM. hit rate 10% among 150. AID 602325; in the data active means inhibition above about 24%
LF protease CP2 = inhibitors of Bacillus anthracis lethal factor protease. inhibition, % at 10 µM. hit rate 7% among 150. shares compounds with BoNT A protease. multiplex microsphere protease cleavage assay; in the data active means inhibition above about 25%
BoNT-F LC CP2 = inhibitors of botulinum neurotoxin F light chain protease. hit rate 7% among 150. AID 602336. multiplex microsphere protease cleavage assay, flow cytometry. shares compounds with BoNT A protease. inhibition, % at 10 µM; in the data active means inhibition above about 25%
Starred values were filed as active, the others as inactive; ? = inconclusive; . = not tested or not shown. Unless noted, no stated cut-off is given here; in the data, active means inhibition above about 30%; inconclusive means no clear call, values can overlap the other calls; inactive means below that.

SMILES	Anthrax LF prot	BoNT F protease	Bead autofluor	BoNT A protease	BJeLR viability	SARS 3CLpro inh	BoNTA LC inh 2	LF protease CP2	BoNT-F LC CP2
Cc1cc2ccccc2n1CCNC(=O)C(C)(C)C	12	-16	2350	96*	-2	.	11	10	11
Fc1ccc(-c2nc3ccc(Br)cn3c2Cc2ccsc2)cc1	25	-3	6185	32*	.	.	14	11	0
Cc1cc2ccccc2n1CCNC(=O)Cc1cccc2ccccc12	-124	-116	1162	55*	3	1	12	10	-5
Cc1cc(NC(=O)CSc2ncn(-c3ccccc3)n2)no1	-4	-15	2476	0	4	1	.	.	.
COc1ccc(Cc2c(-c3ccc(OC)c(OC)c3)nc3c(C)cc(Br)cn23)c(C)c1	20	-3	7593	32*	.	.	11	8	-2
COc1cc(CC(=O)OCC(=O)c2c[nH]c3ccccc23)cc(OC)c1OC	25	-13	10228	50*	.	.	15	16	-1
CCOC(=O)c1[nH]c2ccc(OC)cc2c1NC(=O)c1nonc1C	-8	-5	4476	0	-8	-2	.	.	.
Cc1cc2cc(CNC(=O)c3ccc(S(=O)(=O)N4CCCCC4)cc3)ccc2n1C	-81	-78	1944	80*	4	-3	2	-2	-2
CCOc1ccc(NC(=O)CN(C)C(=O)c2ccc3c(c2)S(=O)(=O)N=C2CCCCCN23)cc1OCC	110*	87*	5175	94*	.	.	2	0	1
Cc1ccc(SCC(=O)Nc2cc(C)on2)cc1	-6	-2	10411	0	0	-2	.	.	.
Cc1ccccc1OCC(=O)OCC(=O)c1c[nH]c2ccccc12	-4	0	8924	1	.	.	3	1	10
Cc1ccc(N=C2NC(=O)CS2)cc1	-2	-14	3445	-2	-1	-1	.	.	.
CC1CCN(c2ccc3c(c2)S(=O)(=O)c2cccc(C(=O)NC4CC4)c2C3=O)CC1	-2	1	3947	1	.	.	5	6	13
COc1ccc(C(CNC(=O)c2ccc(C)c(S(=O)(=O)N3CCCCC3)c2)N2CCCC2)cc1 (stereo not given)	56*	86*	9963	22	.	.	1	-1	5
CN(CC(=O)NC1CCN(Cc2ccccc2)CC1)S(=O)(=O)c1ccc(Cl)cc1	54*	74*	4359	14	.	.	8	8	21
Cc1cc2ccccc2n1CCNC(=O)c1ccc(Br)o1	-117	-145	1384	66*	-15	-1	21	22	-3
Cc1cc2ccccc2n1CCNC(=O)COc1ccccc1	-63	-88	1122	84*	0	.	77*	50*	-14
Cc1ccc(S(=O)(=O)NCC(=O)NC2CCCCCC2)cc1	2	-2	4330	0	2	-1	.	.	.
CN(C)c1ccc(/C=C2/C[N+](C)(C)C/C(=C/c3ccc(N(C)C)cc3)C2=O)cc1	41*	-27	7292	86*	.	.	48*	28*	-4
COc1ccc(CC(=O)OCC(=O)c2c[nH]c3ccccc23)cc1	24	-8	9727	53*	.	.	14	12	-4
O=C(NC1CCCCC1)c1cccc2c1C(=O)c1ccc(N3CCC(Cc4ccccc4)CC3)cc1S2(=O)=O	34*	14	5311	26	.	.	8	8	12
Cc1nnc(SCC(=O)NC2CCCCCC2)n1C	-2	4	5614	1	-3	6	.	.	.
Cc1cc2cc(CNC(=O)c3ccc(S(=O)(=O)N4CCCC4)cc3)ccc2n1C	-91	-106	1376	80*	0	4	4	4	13
Cc1cccc(C(=O)O/N=C2\CCSc3ccc(C)cc32)c1	.	.	.	.	7	2	.	.	.
CC1=C(C(=O)N2CCCCCC2)CC(CC(=O)NCCN2CCOCC2)C(=O)N1CCCN1CCCC1=O (stereo not given)	-7	2	6151	0	.	.	.	.	.
SMILES	Anthrax LF prot	BoNT F protease	Bead autofluor	BoNT A protease	BJeLR viability	SARS 3CLpro inh	BoNTA LC inh 2	LF protease CP2	BoNT-F LC CP2
Cn1ccc2c(-c3ccc4c(c3)OCCO4)cc3c(c21)C1CCC3C1 (stereo not given)	-14	-30	3482	11	.	.	5	-5	-24
COc1cccc(-c2nnn(CC(=O)N(CC(C)C)C3CCS(=O)(=O)C3)n2)c1 (stereo not given)	0	8	?	2	7	.	.	.	.
Cc1ccc(S(=O)(=O)N(C)C[C@@H]2Oc3ncc(C#CCC(C)C)cc3C(=O)N([C@H](C)CO)C[C@H]2C)cc1	3	-3	3907	-1	.	.	.	.	.
Cn1ccc2c(-c3ccc(C(N)=O)cc3)cc3c(c21)C1CCC3C1 (stereo not given)	6	-5	6175	0	.	.	1	2	4
CCC(=O)NCCn1c(C)cc2ccccc21	33*	20	5062	26	3	-5	34*	2	28*
COc1ccccc1N1CCN(c2ccc3c(c2)S(=O)(=O)c2cccc(C(=O)NCc4cccc(F)c4)c2C3=O)CC1	-10	-3	3870	0	.	.	2	-2	-4
CSc1ncccc1C(=O)N1CCC1(C)C(=O)NC(C)C (stereo not given)	-5	10	3901	0	.	.	.	.	.
N#Cc1c(=O)c2nc(NCCCO)ncc2n2c(=O)c3ccccc3[nH]c12	-1	3	1991	1	0	0	.	.	.
CCCCCCn1cc(CN2CC(N3CCN(C4CCN(C)CC4)CC3)CS2(=O)=O)nn1 (stereo not given)	-3	6	4533	0	.	.	.	.	.
Cc1cccc(NC(=O)C2CCCN(S(=O)(=O)c3cccc4cccnc34)C2)c1 (stereo not given)	-6	-3	4465	-1	-4	1	.	.	.
Cc1ccc(-n2nnnc2SCn2nnc3ccccc3c2=O)cc1	-6	6	3416	0	.	1	.	.	.
Cn1ccc2c(-c3ccc(F)cc3)cc3c(c21)C1CCC3C1 (stereo not given)	5	-12	5633	6	.	.	4	1	-2
COc1cc(OC)cc(C(=O)N[C@H](C(=O)Nc2nc(-c3ccc(F)c(F)c3)cs2)C(C)C)c1	-1	-3	2695	0	-8	-2	.	.	.
COc1ccc(Cc2c(-c3ccc(OC)c(OC)c3)nc3cc(C)c(Br)c(C)n23)c(C)c1	-21	-7	4775	0	.	.	2	-1	4
CCN(CC)S(=O)(=O)c1ccc(C(=O)NCc2ccc3c(c2)cc(C)n3C)cc1	-83	-98	1295	81*	6	1	3	0	9
Cc1ccc(S(=O)(=O)NC2(C(=O)O)CCCC2)cc1	2	-1	3815	0	.	.	.	.	.
Cc1ccc(S(=O)(=O)CCC(=O)OCC(=O)Nc2cccc(S(=O)(=O)N3CCCCC3)c2)cc1	2	12	3779	1	.	.	.	.	.
CC(Nn1cnnc1)c1cc(Cl)ccc1O (stereo not given)	0	-4	3629	0	-1	-3	.	.	.

Screens as filed in PubChem.
